Source: PubChem BioAssay (NCI)
Several values for one entry are separate records, joined by “and”; a condition that tells them apart may be missing. Equal values may be shown once. About 79,000 compounds went through this panel and 15% of them were active in at least one assay; those are over-represented in the sample as a whole. A number with no mark means an inactive call. Activity calls are given as the source filed them. Cut-off read from the data, not from the text of the source: active = growth inhibition above about 70%; inactive = the rest.

Legend:
[1] = NCI Yeast Anticancer Drug Screen. Data for the rad50 strain (AID 155);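 note: 0% = growth of vehicle-only cultures of the same strain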; details: S. cerevisiae rad50 strain growth inhibition; at 50.0 µM; active compounds read high
How it was run: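 Growth of the mutant yeast was measured after compound exposure and referenced to vehicle-treated cultures.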

[2] = NCI Yeast Anticancer Drug Screen. Data for the mec2-1 strain (AID 157); details: S. cerevisiae mec2-1 strain, at 50.0 µM, active compounds read high
How it was run: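 Vehicle-treated cultures served as reference for growth inhibition of compound-exposed mec2-1 yeast.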

[3] = NCI Yeast Anticancer Drug Screen. Data for the sgs1 mgt1 strain (AID 161);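 note: 0% = growth of cultures given vehicle only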; details: S. cerevisiae sgs1 mgt1 strain, at 50.0 µM, active compounds read high
How it was run: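 Genetically altered yeast, compound exposure, growth inhibition relative to vehicle.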

[4] = NCI Yeast Anticancer Drug Screen. Data for the cln2 rad14 strain (AID 165);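 note: 0% = growth equal to vehicle treated cultures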; details: S. cerevisiae cln2 rad14 strain, at 50.0 µM, active compounds read high
How it was run: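 Each compound was tested on cln2 rad14 yeast. Inhibition of growth was calculated against vehicle-exposed controls.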

[5] = NCI Yeast Anticancer Drug Screen. Data for the bub3 strain (AID 167); details: S. cerevisiae bub3 mutant strain, at 50.0 µM, active compounds read high
How it was run: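 Whole-cell yeast assay. The mutant strain was incubated with compounds, and growth inhibition was determined by comparison with vehicle-treated cells.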

[6] = NCI Yeast Anticancer Drug Screen. Data for the mlh1 rad18 strain (AID 175); details: S. cerevisiae mlh1 rad18 strain growth inhibition; at 50.0 µM; active compounds read high
How it was run: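 Vehicle-treated cultures served as the reference for growth inhibition in a yeast strain carrying DNA damage repair alterations exposed to each compound.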

Compound	growth inhibition [1]	growth inhibition [2]	growth inhibition [3]	growth inhibition [4]	growth inhibition [5]	growth inhibition [6]
NC(C(=O)[O-])C(=O)[O-].NC1CCCCC1N.[Pt+4]	7.35%	-5.95%	5.75%	-31.6%	-17.9%	-3.2%
CC(C)(C)C1COP(=O)(Oc2ccccc2)OC1 (stereo not drawn)	2.35%	7.55%	-4.5%	-13.8%	19.4%	3.6%
CN(C)CCNC(=O)c1cccc(COC(=O)Nc2ccc(N(CCCl)CCCl)cc2)c1[N+](=O)[O-]	-3.55%	-15.8%	1.2%	-49.8%	-3.65%	-11.9%
O=C(COc1ccc(Cl)c(Cl)c1)Nc1cccc(S(=O)(=O)F)c1	29.4%	10.4%	-2.45%	-10.8%	13.1%	19.4%
CNC(=S)P(c1ccccc1)c1ccccc1	9.4%	15.2%	7.1%	22.4%	13.4%	10.4%
CC(C)(C)C1COP(=S)(C(C)(C)C)OC1 (stereo not drawn)	-8.3%	-5.6%	-0.55%	-20.5%	-0.5%	-5.15%
O=[As](O)(O)c1cc(F)ccc1F	-5.75%	-4.3%	-11.4%	-15.3%	-8%	-8.3%
CCC(C)Sc1ccccc1OC(=O)NC (stereo not drawn)	-10.4%	7.05%	0.5%	-16.6%	9.85%	24.1%
Cc1nc2ccccc2c(=O)n1-c1ccc(N(CCCl)CCCl)cc1	-0.6%	-9.25%	-17.1%	-6.9%	4.8%	4.5%
ClCCN(CCCl)Cc1c2ccccc2cc2c1ccc1ccccc12	48.5%	9.2%	46.8%	-38.3%	-2.5%	65.5%
CCOP(O)(=S)OCC	16.8% and 9.55% and 2.25%	23.4% and 10.2% and 2.35%	11.6% and 7.65% and -4.2%	-2.05% and 20.1% and 6.7%	-15.8% and -14.5% and -14%	17% and 18.8% and 3.2%
C(=Nc1ccccc1)C1CCCC[N-]1.C(=Nc1ccccc1)C1CCCC[N-]1.[Cu+2].[O-][Cl+3]([O-])([O-])O (stereo not drawn)	90.5% (active)	83.6% (active)	65%	92.5% (active)	74.2% (active)	88% (active)
S=c1sc(-c2ccc(Cl)cc2)c[se]1	4.45%	3.85%	-13.3%	-33.2%	1.7%	-5.05%
CC[n+]1c(-c2ccccc2)c2cc(N)ccc2c2ccc(N)cc21 (tested in a mixture with another compound)	98.5% (active)	88.8% (active)	95% (active)	54.5%	74.9% (active)	85.5% (active)
CCCN=Cc1ccccc1O.CCCN=Cc1ccccc1O.[Ni]	37.5%	9.4%	18.6%	-35.9%	4.85%	29.8%
O=C(CF)NCCCl	-3.45%	-8.8%	-1.65%	9.5%	9.65%	1.45%
CC(=O)C(=O)c1ccccc1	-14.6%	6.5%	-0.45%	-25.8%	-19.7%	-21.5%
[C-]#[O+].[C-]#[O+].[C-]#[O+].[C-]#[O+].[Cr].c1ccc([PH+](c2ccccc2)c2ccccc2)cc1.c1ccc([PH+](c2ccccc2)c2ccccc2)cc1	-4.4%	8.05%	-8.95%	-3.35%	-5.4%	-1.55%
